Shiga inhibitor: A qHTS for Small Molecule Inhibitors of Shiga Toxin; Vero cells, Shiga toxin protein synthesis inhibition reporter; inhibition, % at 38.7 µM; hit rate 9.2% among 290,000; in the data active = inhibition mostly above about 28%, no sharp cut-off; inactive = mostly below about 43%
Pf growth 48h: Primary qHTS for delayed death inhibitors of the malarial parasite plastid, 48 hour incubation | P. falciparum luciferase growth in erythrocytes, 48 h | Potency, µM (doses to about 28.7 µM), usual class: inhibitors | hit rate 5.9% among 310,000 | AID 504832, 2011; active = well fitted inhibition curve with a large enough effect; inconclusive = small, poorly fitted or top-dose-only effect, or another doubt; inactive = no such curve, though single readings can be large or run the other way
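Compounds are pin-transferred into medium, infected erythrocytes (2% hematocrit, 0.1% parasitemia final) are added, and plates sit one parasite generation at 37 C in 5% CO2. Detection reagent is then added and luminescence measured.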
Pf growth 96h: Primary qHTS for delayed death inhibitors of the malarial parasite plastid, 96 hour incubation; P. falciparum luciferase reporter growth, 96 h; hit rate 6.9% among 320,000; Potency, µM (doses to about 28.7 µM), hits mostly inhibitors; active = well fitted inhibition curve with a large enough effect; inconclusive = small, poorly fitted or top-dose-only effect, or another doubt; inactive = no such curve, though single readings can be large or run the other way
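Two parasite generations (96 h, 37 C, 5% CO2) of compound exposure in infected erythrocytes (0.05% parasitemia, 2% hematocrit). Luciferase-reporter P. falciparum; decreased luminescence indicates inhibited growth, aimed at apicoplast-acting delayed death.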
Cycloheximide cs: Cycloheximide Counterscreen for Small Molecule Inhibitors of Shiga Toxin. cell reporter, cycloheximide protein synthesis inhibition counterscreen. max response, %. hit rate 12% among 300,000. AID 2314, 2010; in the data active = max response mostly above about 13%, no sharp cut-off; inactive = mostly below about 14%; note: read at 38.3 µM for the half of the compounds with a filed dose
SARS PLpro yeast: qHTS of Yeast-based Assay for SARS-CoV PLP; S. cerevisiae expressing SARS-CoV PLpro, growth rescue; Potency, µM (titrated, usually from 32.9 µM), hits mostly activators; hit rate 0.19% among 330,000; AID 485353, 2010; note: nearly all actives have a fitted effect of over 55% in size
NS1 inh: qHTS Assay for Inhibitors of Influenza NS1 Protein Function | Potency, µM (top dose mostly 46.1 µM) | hit rate 0.4% among 270,000 | AID 2326, 2010; note: actives are rising curves; nearly all actives have a fitted effect of over 50% in size
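Growth recovery, yeast-based: influenza A NS1 expressed in S. cerevisiae causes slow growth, and suppressors are detected by OD600. The parent strain without NS1 is used as positive control.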
Large screens that a line does not name were inactive; ! = a repeat was not active. Sampled rows, rich in hits. Any-hit rate of the full collection: about 21%. Unless noted, calls come from the whole dose curve.

CCOC(=O)C(NC(=O)c1ccccc1)=C1CCCCC1	Pf growth 48h inconclusive, Pf growth 96h inconclusive
COc1ccc(N=C(C)C2=C(O)COC2=O)cc1	Pf growth 96h 0.33µM (no result: Pf growth 48h)
CC1CC(C)CN(CC(C)(C)NS(=O)(=O)c2ccc(Cl)cc2)C1 (stereo not given)	Pf growth 96h inconclusive (no result: Pf growth 48h)
O=c1cccc2n1CC1CC2CN(Cc2c(Cl)cccc2Cl)C1 (stereo not given)	none (no result: Pf growth 96h)
Cc1ccccc1-c1nc(CN2CCCC2c2ccc(F)cc2)c(C)o1 (stereo not given)	Pf growth 48h 10µM
COc1ccc(NC(=O)C2(c3ccc(NC(=O)c4ccc(OC(C)=O)cc4)cc3)CCCC2)cc1	none
O=C(Nc1nccs1)c1cc([N+](=O)[O-])ccc1Cl	Pf growth 48h inconclusive
O=C(COC(=O)Cc1ccccc1F)Nc1ccc2c(c1)OCCO2	Shiga inhibitor 59.0, Cycloheximide cs 33.3
CCn1nc(C(=O)Nc2nc3ccccc3[nH]2)c2ccccc2c1=O	none
COc1ccc(CC(=O)Nc2ccc3nc(C)sc3c2)cc1OC	none
Fc1ccccc1-c1csc(=Nc2cccnc2)n1CC1CCCO1 (stereo not given)	Pf growth 48h 8.28µM, Pf growth 96h 11.7µM
CN(C1CC(C)(C)NC(C)(C)C1)S(=O)(=O)CC12CCC(CC1=O)C2(C)C (stereo not given)	none
CCOC(=O)Cc1csc(NC(=O)c2ccc(S(=O)(=O)N3CCCCC3)cc2)n1	Pf growth 96h 5.86µM
Cc1ccc(-c2noc(-c3ccccc3C(=O)N3CCN(C)CC3)n2)cc1	none
CCN(C(=O)Cn1cnc2cc([N+](=O)[O-])ccc2c1=O)C1CCS(=O)(=O)C1 (stereo not given)	Pf growth 48h inconclusive (no result: NS1 inh)
O=C(Nc1nccs1)c1ccc(Cl)c([N+](=O)[O-])c1	Cycloheximide cs 43
COCCNC(=O)C(c1ccc(Cl)cc1)N(Cc1ccco1)C(=O)CCC(=O)Nc1ccccn1 (stereo not given)	Pf growth 96h 13µM
CN(C)C(=O)CSc1nnc([C@@H](N)Cc2ccccc2)o1	Pf growth 48h inconclusive
CCOC(=O)CNC(=O)CN1CCC(c2nc3ccccc3[nH]2)CC1	Pf growth 96h inconclusive, NS1 inh inconclusive
Cc1nn(C)cc1CNC(=O)Nc1ccc(Cl)c(Cl)c1	Shiga inhibitor 58, Cycloheximide cs 44 (no result: Pf growth 48h)
CCOC(=O)c1c(C)n(COCCO)c2ccc(O)cc12	none (no result: Pf growth 96h)
Cc1cc(C)nc(SCC(=O)OCC(=O)Nc2nc3ccccc3s2)n1	Shiga inhibitor 14, Cycloheximide cs 22
Cc1ccc(C(=O)N/N=C2\CCCc3ccccc32)c(C)c1	Shiga inhibitor 71, Cycloheximide cs 49 (no result: NS1 inh)
O=C(CSc1nc(O)cc(=O)n1-c1ccccc1)c1ccc(Br)cc1	Cycloheximide cs 24, NS1 inh inconclusive
CC1(C)CC2CC(C)(CN2S(=O)(=O)c2ccc(C(=O)Nc3ccc(Cl)c(S(=O)(=O)N4CCOCC4)c3)cc2)C1 (stereo not given)	Pf growth 48h 9.28µM, Pf growth 96h inconclusive, NS1 inh inconclusive
COc1ccc(-n2nc3c(N4CCC(C(=O)N5CCCCCC5)CC4)nnc(C)c3c2C)cc1	Pf growth 48h inconclusive, Pf growth 96h inconclusive
CC(C)Oc1ccc(S(=O)(=O)N2CCOCC2)cc1NC(=O)C1=COCCO1	Pf growth 48h inconclusive, Pf growth 96h 12µM (no result: Shiga inhibitor, Cycloheximide cs, NS1 inh)
CC1CN(C(=O)c2ccc(NS(=O)(=O)c3ccc(F)c(F)c3)cc2)CC(C)O1 (stereo not given)	Pf growth 48h inconclusive (no result: Shiga inhibitor, Cycloheximide cs, NS1 inh)
C=CCCN(Cc1ccccc1)S(=O)(=O)c1cc(Br)ccc1Br	Pf growth 48h 13µM (no result: Shiga inhibitor, Cycloheximide cs, NS1 inh)
CCOP(=O)(OCC)/C(=C/N1CCCCC1)NC(=O)c1ccccc1	Pf growth 96h inconclusive, Cycloheximide cs 13
COCCn1c(C)cc(C(=O)COC(=O)c2cccnc2SC)c1C	none (no result: Shiga inhibitor, Pf growth 48h, Pf growth 96h, Cycloheximide cs, NS1 inh)
O=C1Nc2ccccc2CCC1Sc1nnc(-c2ccc(Cl)cc2)s1 (stereo not given)	Pf growth 48h 13.1µM, Pf growth 96h inconclusive
CSc1ccccc1NC(=O)c1ccc(Br)o1	Shiga inhibitor 45, Cycloheximide cs 36 (no result: Pf growth 48h)
COC(=O)c1cc2ccccc2c(-c2c(OC)c(C(=O)OC)cc3ccccc23)c1OC	Pf growth 48h inconclusive, Pf growth 96h 11.7µM
Cc1ccc(Cn2nc(C)c(NC(=O)CSc3nc4c(c(C(F)(F)F)n3)CCc3ccccc3-4)c2C)cc1	Pf growth 48h inconclusive, Pf growth 96h inconclusive
Cc1nn(-c2ccccc2)c(N2CCCCC2)c1/C=N/NC(=O)c1ccncc1	Pf growth 48h inconclusive, Pf growth 96h inconclusive
CC(C)CCOP(N)(=O)Oc1ccccc1Cl (stereo not given)	Pf growth 48h inconclusive
O=C(O)Cc1sc(-c2cccnc2)nc1-c1ccc(Br)cc1	none (no result: NS1 inh)
CC(C)c1ccc2[nH]c3c(c2c1)[C@@H]1CCN2C(=O)CCC[C@H](C3)[C@H]12	Shiga inhibitor 35, Pf growth 96h inconclusive, Cycloheximide cs 22
CCC(C)[C@@H](C(=O)Nc1ccc2c(c1)OCO2)N1Cc2ccccc2C1=O (stereo not given in full)	Pf growth 96h inconclusive (no result: Pf growth 48h)
Cn1c(=O)c2c(nc(N3CCOCC3)n2CCSc2ncccn2)n(C)c1=O	none
CCc1nnc(NC(=O)C(CC)c2ccccc2)s1 (stereo not given)	none
COc1ccccc1OCC(=O)Nc1cc(C)ccc1NC(=O)c1ccco1	Pf growth 48h inconclusive, Pf growth 96h 10µM
COc1ccccc1N/C(N)=N/c1nc(CSc2nc3ccccc3s2)cc(=O)[nH]1	Shiga inhibitor 48, Pf growth 96h inconclusive, SARS PLpro yeast inconclusive
CCOC(=O)c1ccccc1NC(=O)Cc1sc(-c2cccnc2)nc1-c1ccc(C)cc1	Pf growth 48h 4.1µM, Pf growth 96h 2.6µM
CCCCCc1nc(-c2nonc2N)no1	none
Cc1cccc(-c2noc(-c3ccccc3C(=O)NCC3CCCO3)n2)c1 (stereo not given)	Shiga inhibitor 143, Cycloheximide cs 63
CC(=O)c1cccc(NC(=O)NCc2ccccn2)c1	Shiga inhibitor 50, Cycloheximide cs 31 (no result: Pf growth 96h)
Cc1oc2c(cc(NS(=O)(=O)c3ccc(F)cc3)c3ccccc32)c1C(=O)O	Pf growth 96h 7.4µM
Cc1c(C(=O)NC(c2ccccn2)C(F)(F)F)oc2c(F)cccc12 (stereo not given)	Pf growth 96h inconclusive
O=C(COc1ccccc1Br)Nc1ccc2c(c1)OCCCO2	Shiga inhibitor 65.6, Cycloheximide cs 46.7
Cc1cccc(OCC(=O)N(C)CCc2ccccn2)c1	none
O=C(NCC1CCCO1)C(=O)N/N=C/c1ccccc1C(=O)O (stereo not given)	Pf growth 96h 10.4µM
CN(C)/N=C/C=C1\CCC/C(=C\c2ccc(F)c(F)c2)C1=O	Shiga inhibitor active, Pf growth 48h inconclusive, Pf growth 96h inconclusive, Cycloheximide cs 86.6
